Bim-Mcl-1 = inhibitors of Bim-Mcl-1 interaction, human; inhibition, % at 10 µM; Bead-based flow cytometry, Bim peptide-Mcl-1 binding; Q07820; 190,000 tested, 0.1% active; in the data active means inhibition above about 40%;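 further: 0% = no compound tracer wells and 100% = peptide blocker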
Target sequence (Q07820 whole entry, looked up): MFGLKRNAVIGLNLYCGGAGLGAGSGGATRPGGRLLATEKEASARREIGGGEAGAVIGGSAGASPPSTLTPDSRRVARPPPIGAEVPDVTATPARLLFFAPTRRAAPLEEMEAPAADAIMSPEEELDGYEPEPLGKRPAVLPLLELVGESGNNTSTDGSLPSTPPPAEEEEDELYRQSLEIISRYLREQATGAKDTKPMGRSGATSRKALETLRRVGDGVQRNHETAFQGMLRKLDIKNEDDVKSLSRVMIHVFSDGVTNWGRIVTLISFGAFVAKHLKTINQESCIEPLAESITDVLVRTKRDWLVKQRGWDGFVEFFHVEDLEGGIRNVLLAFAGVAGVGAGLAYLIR
eIF4E 4G PPI = blocks eIF4E binding to eIF4G. 220,000 tested, 0.37% active. P63073+Q04637. TR-FRET eIF4E-eIF4GI(517-606) binding, 2 h. inhibition, % at 21.7 µM;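 active means inhibition above about 30%, limit read from the data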;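 further: 0% = full FRET control wells and 100% = background wells lacking eIF4GI fragment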
Hck Nef HTS = inhibitors of human Hck kinase activated by Nef; P08631; Recombinant Hck-YEEI plus Nef, Z-Lyte FRET kinase assay; inhibition, % at 20 µM; 220,000 tested, 0.68% active; AID 463187;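 active means Hck-Nef kinase inhibition above about 50%, limit read from the data; inactive means inhibition below that limit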;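 further: 0% = DMSO with Hck plus Nef and 100% = Hck alone without Nef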
Mcl1 Bid PPI = disrupts binding of human Mcl-1 to Bid peptide; inhibition, % at 21.7 µM; Q07820; TR-FRET Mcl-1/Bid-Dy647 peptide binding, 1536-well; 220,000 tested, 0.97% active;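 active means compounds that cut the binding signal by more than half at the single screening dose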;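 further: His-tagged Mcl-1 with europium anti-His antibody binding Bid BH3 peptide; 0% = Mcl-1 plus peptide wells and 100% = peptide-only wells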
14-3-3 Bad PPI = disrupts binding of bovine 14-3-3 zeta to phospho-Bad peptide; 220,000 tested, 0.71% active; TR-FRET 14-3-3zeta/Dy647-pBad peptide displacement, 1 h; AID 781; P63103; inhibition, % at 21.7 µM;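 active means inhibition above about 70%, limit read from the data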;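 further: 0% = full 14-3-3 plus peptide FRET controls and 100% = background without 14-3-3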
Target sequence (P63103 whole entry, looked up): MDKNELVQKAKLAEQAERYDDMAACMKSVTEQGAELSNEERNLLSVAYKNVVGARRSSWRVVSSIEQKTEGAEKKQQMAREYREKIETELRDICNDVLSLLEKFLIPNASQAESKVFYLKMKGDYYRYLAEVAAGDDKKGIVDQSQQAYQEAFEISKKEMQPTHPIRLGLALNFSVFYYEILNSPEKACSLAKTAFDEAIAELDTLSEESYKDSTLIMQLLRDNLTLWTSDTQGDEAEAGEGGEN
Mcl1 Noxa PPI = Mcl-1/Noxa interaction inhibition | Q07820 | TR-FRET Mcl-1/Noxa peptide binding, 2 h | inhibition, % at 21.7 µM | 220,000 tested, 1.5% active | AID 1022;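 active means compounds that cut the protein-peptide binding signal by more than 50% relative to plate controls in a single-dose test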;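 further: His-tagged Mcl-1 with rhodamine Noxa BH3 peptide and terbium anti-His antibody; 0% = Mcl-1 plus Noxa peptide wells and 100% = peptide-only wells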
An asterisk follows results filed as active; x = not tested or not shown; [ ] = dose if it differs, or a comment. An excerpt weighted towards active compounds, which were near 3.5% of everything screened.

SMILES	Bim-Mcl-1	eIF4E 4G PPI	Hck Nef HTS	Mcl1 Bid PPI	14-3-3 Bad PPI	Mcl1 Noxa PPI
Cc1cc(=O)oc2cc(OCC(=O)N/N=C/c3cc([N+](=O)[O-])ccc3O)ccc12	0	12	5	82*	34	73*
CCc1ccc(S(=O)(=O)/N=C2\C=CC(=O)c3ccccc32)cc1	1	3	38	-12	-3	87*
CC(=O)c1ccc(-n2nnnc2SCC(=O)Nc2sc(C)c(C)c2C#N)cc1	-1	4	22	57*	18	65*
CN(C)CCOC(=O)c1ccc2c(c1)S(=O)(=O)c1ccccc1C2=O	x	35*	21	-9	5	-22
CCC(=O)Oc1ccc(-c2cnc3ccccc3n2)cc1	-1	-10	1	14	6	x
N#C/C(=C(/O)CN1CCN(c2ccccc2F)CC1)c1nc(-c2ccccc2)cs1	46*	4	1	-8	-10	11
C=CCNC(=O)COc1cc(C)ccc1C	-4	40*	3	-10	33	0
O=c1onc(-c2cccnc2)n1-c1ccccc1F	x	0	7	-8	-1	5
CC1=Nc2ccccc2N=C(NC(=O)CN2CCN(c3ccc(F)cc3)CC2)C1c1ccccc1 (stereo not drawn)	x	-5	18	-56	-3	2
O=[N+]([O-])c1cc([N+](=O)[O-])c2c(=Nc3ccccc3)n(-c3ccccc3)n(O)c2c1	11	3	11	-28	-3	62*
Cc1ccc(C(=O)NNC(=O)CSc2nnc3c(n2)[nH]c2ccc(F)cc23)cc1	8	-19	7	80*	36	53*
Cc1ccc(/C=N/Nc2ccnc3cc(Cl)ccc23)c(C)c1	1	6	8	63*	68	56*
COc1ccc(OC)c(S(=O)(=O)Nc2ccc3c(c2)C(=O)OC3)c1	x	-5	16	-16	-2	-3
Cc1ccccc1CNC(=O)Nc1cccs1	0	-3	1	-24	-24	52*
CC(C)CNC(=O)C1CCN(Cc2ccc(OCc3ccccc3)cc2)CC1	-9	-1	-2	15	19	31
Cc1cc(NC(=O)c2cccc(Oc3ccccc3)c2)n[nH]1	0	-2	25	-20	-18	16
CC1CCN(CCOc2ccccc2-c2ccccc2)CC1	0	2	3	28	46	19
NC(=O)C1CCN(C(=O)c2cccc(S(=O)(=O)N3CCc4ccccc4C3)c2)CC1	0	5	23	-37	-6	2
O=Cc1ccc(OC(=O)c2cccnc2)cc1	0	-2	-16	-27	-3	13
COc1ccccc1C1CC(c2ccc(F)cc2)Nc2ncnn21 (stereo not drawn)	0	-3	2	-12	17	4
COCCCNc1nc2c(-c3ccc(Cl)cc3)nnn2c2ccccc12	-1	1	9	25	16	-177
Cc1cc2cc(CNC(=O)c3ccc(C)c([N+](=O)[O-])c3)ccc2[nH]1	-3	-5	-13	-21	-8	14
CC1Cc2ccccc2N1C(=O)CO/N=C/c1ccccc1OC(F)F (stereo not drawn)	-3	0	4	-8	1	12
Cc1ccc(C)n1-c1ccc(C(=O)O)cc1	-3	13	22	-48	-2	62*
Cc1c(O)c(CN(C)C)cc2c1oc(=O)c1ccccc12	x	1	5	-103	-1	6
SMILES	Bim-Mcl-1	eIF4E 4G PPI	Hck Nef HTS	Mcl1 Bid PPI	14-3-3 Bad PPI	Mcl1 Noxa PPI
O/N=C/c1cc(Br)cs1	x	2	6	-1	2	0
CCCN(CCC)CCNC(=O)C1CC(=O)N(c2ccc(OC)cc2)C1c1ccc(OC)cc1 (stereo not drawn)	0	-2	-1	60*	-1	10
CC(C)C[C@@H]1NC(=O)[C@H](CO)NC(=O)c2cc([N+](=O)[O-])cc(I)c2OCC[C@@H](C(N)=O)NC1=O	-3	6	-1	6	10	5
COc1ccc(CN=C2NC(=O)CC(C(=O)Nc3ccc(F)cc3)S2)cc1 (stereo not drawn)	0	36*	2	-14	86*[fluorescence artefact?]	10
Cc1cnc(C(=O)Nc2ccc(C(=O)N3CCCCC3)cc2)cn1	-3	0	0	0	-4	56*
COc1ccc(OC)c(Nc2ncnc3sc(-c4ccccc4)cc23)c1	-4	38*	3	-4	80*[fluorescence artefact?]	7
COc1cc(/C=N/NC(=O)c2ccc(CSc3nc4ccccc4[nH]3)cc2)ccc1O	-1	4	28	-46	-21	62*
CC(C)CC(=O)N1CCN(Cc2cccc(F)c2)CC1	-2	72*	0	28	79*	10
Cc1ccc(S(=O)(=O)CCSc2cccc(C(=O)Nc3ccccc3C(=O)O)c2)cc1	-1	-3	0	-10	7	68*
Cc1cc(C)c(S(=O)(=O)Nc2ccc(O)cc2)cc1C	-5	7	1	-1	-9	5
CC(=O)Nc1ccc(S(=O)(=O)C(C#N)c2nc3ccccc3nc2NCCO)cc1 (stereo not drawn)	x	2	148*	-1	2	0
COc1ccc2c(c1)c1nc3ccccc3nc1n2CCn1c(=O)oc2ccccc21	-2	-11	8	37	6	21
CC(C)C(c1nnnn1Cc1cccs1)N1CCN(C(=O)c2ccco2)CC1 (stereo not drawn)	-1	-4	25	-16	-4	20
COc1ccccc1CN1CCNC(=O)C1CC(=O)NC1Cc2ccccc2C1 (stereo not drawn)	-2	-1	6	-21	-16	4
COc1ccc(CCNC(=O)CO/N=C/c2cc3c(cc2Br)OCO3)cc1OC	0	2	25	-18	-2	4
CCN(Cc1ccccc1)C(=O)CCCOc1ccccc1	-3	-4	8	-2	3	0
N#Cc1ccccc1Cn1c(-c2cscn2)nc2ccccc21	1	1	0	79*	-4	6
CC(C)CNC(=O)c1ccccc1NC(=O)/C=C/c1cccc([N+](=O)[O-])c1	-3	-4	-1	-26	-3	26
CC1=C(C#N)S(=O)(=O)C(C#N)C(c2ccccc2)C1 (stereo not drawn)	x	95*	25	-52	-3	-11
Cc1cnc(C(=O)Nc2ccc(N3CCCCC3)cc2)cn1	-4	5	27	-34	0	6
COCCNC(=O)/C(C#N)=C/c1ccc(OCC(=O)NC2CCCCC2)cc1	2	2	28	-3	-1	11
COc1ccccc1/C=C/C(=O)c1c2c(c(C)[nH]c1=O)CCCC2	-2	67*	0	-19	-6	8
Oc1oc(-c2ccccc2Br)nc1C=Nc1ccc(Br)cn1	2	19	24	31	76*	47
O=C(CSc1nc2ccc(Nc3nc(N4CCCC4)nc(N4CCCC4)n3)cc2s1)NCc1ccco1	x	92*	27	-31	-1	-9

Assay outcomes: PubChem, several laboratories
